# Key:
# Settings in all cases: concentration: 1 μM,replicates: in singlicate; n = 1
# PRKD3 = tested on: PRKD3
# PRKG1 = tested on: PRKG1
# PRKG2 = tested on: PRKG2
# PRKR = tested on: T1, PRKR
# T1 construct: gene EIF2AK2
# PRKX = tested on: PRKX
# PRP4 = tested on: PRP4
# PYK2 = tested on: T2, PYK2
# T2 construct: gene PTK2B
# QSK = tested on: QSK
# RAF1 = tested on: RAF1
# RET = tested on: RET
# RIOK1 = tested on: RIOK1
# RIOK2 = tested on: RIOK2
# RIOK3 = tested on: RIOK3
# RIPK1 = tested on: RIPK1
# RIPK2 = tested on: RIPK2
# RIPK4 = tested on: RIPK4
# RIPK5 = tested on: RIPK5
# ROCK1 = tested on: ROCK1
# ROCK2 = tested on: ROCK2
# ROS1 = tested on: ROS1
# 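Also: KINOMEscan kinase panel screen.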
SMILES,%Inh (PRKD3) [%],%Inh (PRKG1) [%],%Inh (PRKG2) [%],%Inh (PRKR) [%],%Inh (PRKX) [%],%Inh (PRP4) [%],%Inh (PYK2) [%],%Inh (QSK) [%],%Inh (RAF1) [%],%Inh (RET) [%],%Inh (RIOK1) [%],%Inh (RIOK2) [%],%Inh (RIOK3) [%],%Inh (RIPK1) [%],%Inh (RIPK2) [%],%Inh (RIPK4) [%],%Inh (RIPK5) [%],%Inh (ROCK1) [%],%Inh (ROCK2) [%],%Inh (ROS1) [%]
O=C(Nc1n[nH]c2cc(-c3ccco3)ccc12)C1CC1 [SB-737447],0,0,0,0,0,13,23,20,0,0,81,10,79,13,0,36,3,0,0,2
CN1CCN(CCNc2nc3cc(Oc4ccc(NC(=O)Nc5cc(C(F)(F)F)ccc5F)cc4)ccc3[nH]2)CC1.Cl.Cl [GW768504],0,2,0,24,0,0,18,0,75,99.9,0,0,8,2,1,0,3,48,0,16
C[C@@H]1CNc2c(sc3ccc4nc(-c5ccc(O)cc5)ccc4c23)C(=O)N1,43,12,61,0,0,12,19,0,0,13,0,18,3,0,27,3,27,65,51,0
Cc1ccn2nc(-c3ccc(F)cc3)c(-c3ccncc3)c2c1.Cl [GW457859],30,0,19,12,21,28,0,0,15,4,23,0,23,1,41,6,0,12,20,0
CS(=O)c1ccc(-c2coc3ccc(-c4n[nH]c(=O)o4)cc23)cc1 (stereo not shown),0,4,0,20,0,14,4,0,20,12,15,37,0,0,0,0,0,32,0,0
